Measured values taken from PubChem BioAssay AID1159580 (chemical genetic matrix, 2015).
Values joined by “and” are separate entries in the source; they are usually repeats but may differ in a detail not shown here. Identical values can stand only once. Hit rate of the full screen: of about 5,500 compounds, about 2,000 (36%) were called active. Another 18% or so got no clear call; they are omitted. Rule as the data show it: active = normalized growth mostly below about 0.91 (no sharp cut-off); inconclusive = no clear call, values can overlap the other calls; inactive = mostly above about 0.92. Some of the results follow.

Experiment: chemical genetic growth profiling, strain panel (AID 1159580);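 also: tested at 20 µM; growth read once vehicle control cultures reached saturation at 30 °C; 1 = growth at the plate median or of vehicle wells; lower values mean less growth of the strain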
Settings: growth OD

Measured: normalized growth

O=C(O)c1cc2cc(F)ccc2[nH]1
inactive: S. cerevisiae deletion strains, locus YJR075W, strain HOC1, stronger effect = lower value 1.01 | S. cerevisiae deletion strains, locus YKL009W, strain mrt4, stronger effect = lower value 1 | S. cerevisiae deletion strains, locus YKL068W, stronger effect = lower value 1.01 | S. cerevisiae deletion strains, locus YKL085W, strain MDH1 (second series), stronger effect = lower value 1.01 | S. cerevisiae deletion strains, locus YKL085W, strain MDH1, stronger effect = lower value 1.01 | S. cerevisiae deletion strains, locus YKL160W, strain elf1, stronger effect = lower value 0.974 | S. cerevisiae deletion strains, locus YKL190W, strain CNB1, stronger effect = lower value 0.999 | S. cerevisiae deletion strains, locus YKR001C, strain vps1, stronger effect = lower value 1.02 | S. cerevisiae deletion strains, locus YKR026C, strain gcn3, stronger effect = lower value 0.949 | S. cerevisiae deletion strains, locus YKR091W, strain srl3, stronger effect = lower value 0.968 | S. cerevisiae deletion strains, locus YLL001W, strain dnm1, stronger effect = lower value 0.976 | S. cerevisiae deletion strains, locus YLL026W, stronger effect = lower value 0.996 | S. cerevisiae deletion strains, locus YLL041C, strain sdh2, stronger effect = lower value 0.97 | S. cerevisiae deletion strains, locus YLR027C, strain aat2, stronger effect = lower value 0.99 | S. cerevisiae deletion strains, locus YLR039C, strain RIC1, stronger effect = lower value 1.02 | S. cerevisiae deletion strains, locus YLR058C, strain SHM2, stronger effect = lower value 1.01 | S. cerevisiae deletion strains, locus YLR102C, strain apc9, stronger effect = lower value 1.02 | S. cerevisiae deletion strains, locus YLR113W, strain HOG1, stronger effect = lower value 0.948 | S. cerevisiae deletion strains, locus YLR221C, strain rsa3, stronger effect = lower value 0.986 | S. cerevisiae deletion strains, locus YLR258W, strain gsy2, stronger effect = lower value 0.987 | S. cerevisiae deletion strains, locus YLR262C, strain YPT6 (second series), stronger effect = lower value 1 | S. cerevisiae deletion strains, locus YLR262C, strain YPT6, stronger effect = lower value 1.04 | S. cerevisiae deletion strains, locus YLR268W, strain sec22, stronger effect = lower value 1.02 | S. cerevisiae deletion strains, locus YLR320W, strain mms22, stronger effect = lower value 1.01 | S. cerevisiae deletion strains, locus YLR330W, strain CHS5, stronger effect = lower value 1.01 | S. cerevisiae deletion strains, locus YLR342W, strain FKS1 (second series), stronger effect = lower value 1.01 | S. cerevisiae deletion strains, locus YLR342W, strain FKS1, stronger effect = lower value 0.98 | S. cerevisiae deletion strains, locus YLR357W, strain rsc2, stronger effect = lower value 0.976 | S. cerevisiae deletion strains, locus YLR370C, strain arc18, stronger effect = lower value 0.989 | S. cerevisiae deletion strains, locus YLR371W, strain rom2, stronger effect = lower value 1.01 | S. cerevisiae deletion strains, locus YLR384C, strain iki3, stronger effect = lower value 0.965 | S. cerevisiae deletion strains, locus YLR418C, strain cdc73, stronger effect = lower value 1.05 | S. cerevisiae deletion strains, locus YML016C, strain PPZ1, stronger effect = lower value 1.01 | S. cerevisiae deletion strains, locus YML032C, strain rad52, stronger effect = lower value 1.02 | S. cerevisiae deletion strains, locus YML120C, strain ndi1, stronger effect = lower value 0.995 | S. cerevisiae deletion strains, locus YML124C, strain tub3, stronger effect = lower value 1.01 | S. cerevisiae deletion strains, locus YMR058W, strain fet3, stronger effect = lower value 0.985 | S. cerevisiae deletion strains, locus YMR078C, strain ctf18, stronger effect = lower value 1.02 | S. cerevisiae deletion strains, locus YMR125W, strain sto1, stronger effect = lower value 0.948 | S. cerevisiae deletion strains, locus YMR129W, stronger effect = lower value 0.982 | S. cerevisiae deletion strains, locus YMR205C, strain PFK2, stronger effect = lower value 1.03 | S. cerevisiae deletion strains, locus YMR223W, strain ubp8, stronger effect = lower value 1.02 | S. cerevisiae deletion strains, locus YMR231W, strain pep5, stronger effect = lower value 0.992 | S. cerevisiae deletion strains, locus YMR263W, strain SAP30, stronger effect = lower value 1.01 and 0.999 | S. cerevisiae deletion strains, locus YMR307W, strain GAS1, stronger effect = lower value 1.05 | S. cerevisiae deletion strains, locus YNL067W, strain RPL9B, stronger effect = lower value 1.02 | S. cerevisiae deletion strains, locus YNL071W, strain lat1, stronger effect = lower value 0.984 | S. cerevisiae deletion strains, locus YNL128W, strain TEP1, stronger effect = lower value 1 | S. cerevisiae deletion strains, locus YNL153C, strain GIM3, stronger effect = lower value 1.01 | S. cerevisiae deletion strains, locus YNL175C, strain NOP13, stronger effect = lower value 0.952 | S. cerevisiae deletion strains, locus YNL183C, strain NPR1, stronger effect = lower value 0.908 | S. cerevisiae deletion strains, locus YNL197C, strain WHI3, stronger effect = lower value 0.949 | S. cerevisiae deletion strains, locus YNL209W, strain ssb2, stronger effect = lower value 0.983 | S. cerevisiae deletion strains, locus YNL224C, strain SQS1, stronger effect = lower value 0.973 | S. cerevisiae deletion strains, locus YNL233W, strain BNI4, stronger effect = lower value 1.01 | S. cerevisiae deletion strains, locus YNL248C, strain rpa49, stronger effect = lower value 0.969 | S. cerevisiae deletion strains, locus YNL250W, strain rad50, stronger effect = lower value 1.01 | S. cerevisiae deletion strains, locus YNL271C, strain bni1, stronger effect = lower value 1.01 | S. cerevisiae deletion strains, locus YNL298W, strain CLA4, stronger effect = lower value 1.03 | S. cerevisiae deletion strains, locus YNL307C, strain MCK1, stronger effect = lower value 1.02 | S. cerevisiae deletion strains, locus YNL322C, strain KRE1 (second series), stronger effect = lower value 0.99 | S. cerevisiae deletion strains, locus YNL322C, strain KRE1, stronger effect = lower value 1.01 and 0.971 | S. cerevisiae deletion strains, locus YNR049C, strain mso1, stronger effect = lower value 0.97 | S. cerevisiae deletion strains, locus YNR052C, strain pop2, stronger effect = lower value 1.02 | S. cerevisiae deletion strains, locus YOL006C, strain TOP1, stronger effect = lower value 1.05 | S. cerevisiae deletion strains, locus YOL012C, strain htz1 0.97 | S. cerevisiae deletion strains, locus YOL147C, strain pex11, stronger effect = lower value 1.01 | S. cerevisiae deletion strains, locus YOR001W, strain rrp6, stronger effect = lower value 0.961 | S. cerevisiae deletion strains, locus YOR061W, strain CKA2, stronger effect = lower value 1.01 | S. cerevisiae deletion strains, locus YOR069W, strain VPS5, stronger effect = lower value 0.998 | S. cerevisiae deletion strains, locus YOR070C, strain gyp1, stronger effect = lower value 1 | S. cerevisiae deletion strains, locus YOR080W, strain dia2, stronger effect = lower value 0.977 | S. cerevisiae deletion strains, locus YOR083W, strain WHI5 (second series), stronger effect = lower value 0.964 | S. cerevisiae deletion strains, locus YOR083W, strain WHI5, stronger effect = lower value 0.965 | S. cerevisiae deletion strains, locus YOR106W, strain vam3, stronger effect = lower value 0.972 | S. cerevisiae deletion strains, locus YOR136W, strain idh2, stronger effect = lower value 1.02 | S. cerevisiae deletion strains, locus YOR144C, strain elg1, stronger effect = lower value 1.01 | S. cerevisiae deletion strains, locus YOR184W, strain ser1, stronger effect = lower value 1.02 | S. cerevisiae deletion strains, locus YOR231W, strain MKK1, stronger effect = lower value 0.986 | S. cerevisiae deletion strains, locus YOR265W, strain rbl2, stronger effect = lower value 0.98 | S. cerevisiae deletion strains, locus YOR270C, strain vph1, stronger effect = lower value 1.03 | S. cerevisiae deletion strains, locus YOR290C, strain snf2, stronger effect = lower value 0.946 | S. cerevisiae deletion strains, locus YOR316C, strain cot1, stronger effect = lower value 1.02 | S. cerevisiae deletion strains, locus YPL051W, strain arl3, stronger effect = lower value 0.997 | S. cerevisiae deletion strains, locus YPL055C, strain LGE1, stronger effect = lower value 1.01 and 1.02 | S. cerevisiae deletion strains, locus YPL078C, strain atp4, stronger effect = lower value 0.956 | S. cerevisiae deletion strains, locus YPL106C, strain sse1, stronger effect = lower value 0.938 | S. cerevisiae deletion strains, locus YPL240C, strain hsp82, stronger effect = lower value 0.963 | S. cerevisiae deletion strains, locus YPL241C, strain CIN2, stronger effect = lower value 0.992 and 0.993 | S. cerevisiae deletion strains, locus YPL256C, strain CLN2, stronger effect = lower value 1.01 | S. cerevisiae deletion strains, locus YPR119W, strain clb2, stronger effect = lower value 1.01 | S. cerevisiae deletion strains, locus YPR141C, strain kar3, stronger effect = lower value 1.01 | S. cerevisiae deletion strains, locus YPR163C, strain tif3, stronger effect = lower value 1.01 | S. cerevisiae deletion strains, locus YPR167C, strain met16, stronger effect = lower value 1.02 | S. cerevisiae deletion strains, strain wtn01, stronger effect = lower value 1.02 | S. cerevisiae strains, strain wild type, stronger effect = lower value 0.979
